Measurements: PubChem BioAssay (NCI)
About 79,000 compounds went through this panel and 15% of them were active in at least one assay; those are over-represented in the sample as a whole. A number with no mark means an inactive call. Active and inactive are the calls of the source. Rule as the data show it: active = growth inhibition above about 70%; inactive = the rest.

assay: NCI Yeast Anticancer Drug Screen. Data for the cln2 rad14 strain (AID 165);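 also: 0% = growth equal to vehicle treated cultures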; details: S. cerevisiae cln2 rad14 strain, at 5.0 µM (retest, dose inferred, filed as 0.5), stronger effect = higher value
Method in brief: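 Relative to vehicle controls, growth inhibition of compound-treated cln2 rad14 yeast was recorded.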

Question: With CC1=CC2OC3CC4OC(=O)/C=C/C=C/C(C(C)O)OCC(=O)C(C)CC(=O)OCC2(CC1)C4(C)C31CO1 (stereo not drawn) as the compound, how does the growth inhibition read?
Answer: 72% (active)

Question: Which growth inhibition does the source give for Cc1cc(=O)oc2c3c(ccc12)OC(c1ccc(Br)cc1)CC3=O (stereo not drawn) here?
Answer: 11%

Question: For OCC(O)C(O)C(O)/C=N\Nc1ccccc1 (stereo not drawn), which growth inhibition is on record?
Answer: -3%

Question: For CN(C)Cc1ccc2[nH]c3c(c2c1)CCCC3, which growth inhibition is on record?
Answer: 0%

Question: Which growth inhibition does the source give for CC(C)CCCC(C)C1CCC2C3CC=C4OC(=O)CCC4(C)C3CCC12C (stereo not drawn) here?
Answer: -2%

Question: For CC(C(=O)c1ccc2cc(Br)c3ccccc3c2c1)N(C)C (stereo not drawn), which growth inhibition is on record?
Answer: -5%

Question: Which growth inhibition does the source give for O=[N+]([O-])c1ccccc1SCc1ccccc1 here?
Answer: 15%

Question: For C(=P(c1ccccc1)(c1ccccc1)c1ccccc1)[P+](c1ccccc1)(c1ccccc1)c1ccccc1, which growth inhibition is on record?
Answer: 98% (active)

Question: Which growth inhibition does the source give for CCOC(=O)N1CCN(C(=S)N/N=C(\C)c2ncccn2)CC1 here?
Answer: -40%

Question: Which growth inhibition does the source give for CCC1(C)C(C#N)(C#N)C1(C#N)C#N here?
Answer: -42%

Question: Which growth inhibition does the source give for Cc1ccccc1C(O)(c1ccccc1C)C1(O)CCN(C)CC1 here?
Answer: -7%

Question: Which growth inhibition does the source give for Oc1c(C(Nc2ccccn2)c2ccccc2)ccc2cccnc12 (stereo not drawn) here?
Answer: -11%

Question: Which growth inhibition does the source give for Cc1ccc(C(CN(C)C)C(=O)c2ccccc2)cc1C (stereo not drawn) here?
Answer: -3%

Question: With COC(=O)/C=C(\NC1CC(OC2C[C@](O)(C(C)=O)Cc3c(O)c4c(c(O)c32)C(=O)c2c(OC)cccc2C4=O)OC(C)C1O)C(=O)OC (stereo partly drawn) as the compound, how does the growth inhibition read?
Answer: 2%

Question: For CC1(C)C/C(=N/NC(N)=S)C(=NO)/C(=N\NC(N)=S)C1, which growth inhibition is on record?
Answer: -13%

Question: Which growth inhibition does the source give for Cc1cc2c(c(C(N)=O)c1C)-c1cccc(F)c1C2=O here?
Answer: -1%

Question: Which growth inhibition does the source give for CN(C)c1ccc(/C=C(\C#N)c2cccc(Cl)c2)cc1 here?
Answer: -3%

Question: For Cc1ccc(S(=O)(=O)NNc2nc(N(C)C)nc(N(C)C)n2)cc1, which growth inhibition is on record?
Answer: 4%

Question: For CC(NNC(=S)NCc1ccccc1)c1cc2ccccc2cn1 (stereo not drawn), which growth inhibition is on record?
Answer: 3%

Question: For COc1ccc(Cc2c(-c3ccc(C)cc3)n[nH]c(=O)c2C2C(=O)N(c3ccccc3)N=C2c2ccccc2)cc1 (stereo not drawn), which growth inhibition is on record?
Answer: 98% (active)

Question: With CC1(c2ccccc2)OC(=O)C=CC1=O (stereo not drawn) as the compound, how does the growth inhibition read?
Answer: 8%

Question: Which growth inhibition does the source give for CC1CCC(C)(C)c2cc([N+](=O)[O-])cc([N+](=O)[O-])c21 (stereo not drawn) here?
Answer: 1%

Question: Which growth inhibition does the source give for CC1(C)CC(=O)C(/C=N/c2nc(-c3cccc([N+](=O)[O-])c3)cs2)=C(O)C1 here?
Answer: -7%

Question: For O=[N+]([O-])C(=C1Nc2ccccc2N1)C(Cl)=C(Cl)Cl, which growth inhibition is on record?
Answer: 10%

Question: For COc1ccc2c(c1)C1(C)CCCC(C)(C(=O)O)C1C(Br)C2=O (stereo not drawn), which growth inhibition is on record?
Answer: -8%

Question: For COc1cc(NCC(C)(O)CN2CCC(C)CC2C)c2ncccc2c1 (stereo not drawn), which growth inhibition is on record?
Answer: 13%

Question: Which growth inhibition does the source give for ClC/C=C/c1ccccc1 here?
Answer: 6%

Question: Which growth inhibition does the source give for O=C(c1ccc(O)c(Br)c1)c1cc(Br)ccc1O here?
Answer: 86% (active)

Question: For COc1ccc(OP2(Oc3ccc(OC)cc3)=NP(Oc3ccc(OC)cc3)(Oc3ccc(OC)cc3)=NP(Oc3ccc(OC)cc3)(Oc3ccc(OC)cc3)=NP(Oc3ccc(OC)cc3)(Oc3ccc(OC)cc3)=N2)cc1, which growth inhibition is on record?
Answer: 0%

Question: With COc1ccccc1NC(=O)CSC(N)=O as the compound, how does the growth inhibition read?
Answer: 5%

Question: For Cc1ccc(N=C(N)Nc2ccc(C)cn2)nc1, which growth inhibition is on record?
Answer: 19%

Question: For FC(F)(F)c1nc(Cl)nc2nc[nH]c12, which growth inhibition is on record?
Answer: -3%

Question: With O=[N+]([O-])c1ccccc1CC(c1c[nH]c2ccccc12)c1c[nH]c2ccccc12 as the compound, how does the growth inhibition read?
Answer: 1%

Question: With O=C(O)C1CCCCC1.[Ag] as the compound, how does the growth inhibition read?
Answer: 99% (active)

Question: With CC(C)c1ccc(O)c(O)c(=O)c1 as the compound, how does the growth inhibition read?
Answer: 18%

Question: Which growth inhibition does the source give for CC(C)(C)c1ccc(Sc2ncnc3ccccc23)cc1 here?
Answer: -1%

Question: Which growth inhibition does the source give for CC(C)NC(=O)CN1C(=O)NC(C)(c2ccccc2)C1=O (stereo not drawn) here?
Answer: 2%

Question: Which growth inhibition does the source give for COc1cccc(N2CCN(CC(O)COc3cc4c(c5c3CCCC5)CCCC4)CC2)c1 (stereo not drawn) here?
Answer: 13%

Question: Which growth inhibition does the source give for CC(CCN)(CCN)[N+](=O)[O-] here?
Answer: -25%

same assay, conditions: S. cerevisiae cln2 rad14 strain, at 50.0 µM (retest, dose inferred, filed as 5.0), stronger effect = higher value

Question: Which growth inhibition does the source give for CC1=CC2OC3CC4OC(=O)/C=C/C=C/C(C(C)O)OCC(=O)C(C)CC(=O)OCC2(CC1)C4(C)C31CO1 (stereo not drawn) here?
Answer: 99% (active)

Question: Which growth inhibition does the source give for Cc1cc(=O)oc2c3c(ccc12)OC(c1ccc(Br)cc1)CC3=O (stereo not drawn) here?
Answer: 27%

Question: For OCC(O)C(O)C(O)/C=N\Nc1ccccc1 (stereo not drawn), which growth inhibition is on record?
Answer: -7%

Question: With CN(C)Cc1ccc2[nH]c3c(c2c1)CCCC3 as the compound, how does the growth inhibition read?
Answer: 72% (active)

Question: With CC(C)CCCC(C)C1CCC2C3CC=C4OC(=O)CCC4(C)C3CCC12C (stereo not drawn) as the compound, how does the growth inhibition read?
Answer: 93% (active)

Question: With CC(C(=O)c1ccc2cc(Br)c3ccccc3c2c1)N(C)C (stereo not drawn) as the compound, how does the growth inhibition read?
Answer: 99% (active)

Question: Which growth inhibition does the source give for O=[N+]([O-])c1ccccc1SCc1ccccc1 here?
Answer: 43%

Question: With C(=P(c1ccccc1)(c1ccccc1)c1ccccc1)[P+](c1ccccc1)(c1ccccc1)c1ccccc1 as the compound, how does the growth inhibition read?
Answer: 99% (active)

Question: Which growth inhibition does the source give for CCOC(=O)N1CCN(C(=S)N/N=C(\C)c2ncccn2)CC1 here?
Answer: 99% (active)

Question: With CCC1(C)C(C#N)(C#N)C1(C#N)C#N as the compound, how does the growth inhibition read?
Answer: 85% (active)

Question: For Cc1ccccc1C(O)(c1ccccc1C)C1(O)CCN(C)CC1, which growth inhibition is on record?
Answer: -11%

Question: For Oc1c(C(Nc2ccccn2)c2ccccc2)ccc2cccnc12 (stereo not drawn), which growth inhibition is on record?
Answer: 94% (active)

Question: Which growth inhibition does the source give for Cc1ccc(C(CN(C)C)C(=O)c2ccccc2)cc1C (stereo not drawn) here?
Answer: 42%

Question: For COC(=O)/C=C(\NC1CC(OC2C[C@](O)(C(C)=O)Cc3c(O)c4c(c(O)c32)C(=O)c2c(OC)cccc2C4=O)OC(C)C1O)C(=O)OC (stereo partly drawn), which growth inhibition is on record?
Answer: 96% (active)

Question: For CC1(C)C/C(=N/NC(N)=S)C(=NO)/C(=N\NC(N)=S)C1, which growth inhibition is on record?
Answer: 27%

Question: Which growth inhibition does the source give for Cc1cc2c(c(C(N)=O)c1C)-c1cccc(F)c1C2=O here?
Answer: 14%

Question: For CN(C)c1ccc(/C=C(\C#N)c2cccc(Cl)c2)cc1, which growth inhibition is on record?
Answer: -25%

Question: With Cc1ccc(S(=O)(=O)NNc2nc(N(C)C)nc(N(C)C)n2)cc1 as the compound, how does the growth inhibition read?
Answer: 4%

Question: For CC(NNC(=S)NCc1ccccc1)c1cc2ccccc2cn1 (stereo not drawn), which growth inhibition is on record?
Answer: 79% (active)

Question: For COc1ccc(Cc2c(-c3ccc(C)cc3)n[nH]c(=O)c2C2C(=O)N(c3ccccc3)N=C2c2ccccc2)cc1 (stereo not drawn), which growth inhibition is on record?
Answer: 97% (active)

Question: For CC1(c2ccccc2)OC(=O)C=CC1=O (stereo not drawn), which growth inhibition is on record?
Answer: 100% (active)

Question: For CC1CCC(C)(C)c2cc([N+](=O)[O-])cc([N+](=O)[O-])c21 (stereo not drawn), which growth inhibition is on record?
Answer: 99% (active)

Question: For CC1(C)CC(=O)C(/C=N/c2nc(-c3cccc([N+](=O)[O-])c3)cs2)=C(O)C1, which growth inhibition is on record?
Answer: 99% (active)

Question: For O=[N+]([O-])C(=C1Nc2ccccc2N1)C(Cl)=C(Cl)Cl, which growth inhibition is on record?
Answer: 10%

Question: Which growth inhibition does the source give for COc1ccc2c(c1)C1(C)CCCC(C)(C(=O)O)C1C(Br)C2=O (stereo not drawn) here?
Answer: 96% (active)

Question: Which growth inhibition does the source give for COc1cc(NCC(C)(O)CN2CCC(C)CC2C)c2ncccc2c1 (stereo not drawn) here?
Answer: 52%

Question: Which growth inhibition does the source give for ClC/C=C/c1ccccc1 here?
Answer: 1%

Question: Which growth inhibition does the source give for O=C(c1ccc(O)c(Br)c1)c1cc(Br)ccc1O here?
Answer: 99% (active)

Question: For COc1ccc(OP2(Oc3ccc(OC)cc3)=NP(Oc3ccc(OC)cc3)(Oc3ccc(OC)cc3)=NP(Oc3ccc(OC)cc3)(Oc3ccc(OC)cc3)=NP(Oc3ccc(OC)cc3)(Oc3ccc(OC)cc3)=N2)cc1, which growth inhibition is on record?
Answer: -13%

Question: For COc1ccccc1NC(=O)CSC(N)=O, which growth inhibition is on record?
Answer: 7%

Question: For Cc1ccc(N=C(N)Nc2ccc(C)cn2)nc1, which growth inhibition is on record?
Answer: 74% (active)

Question: Which growth inhibition does the source give for FC(F)(F)c1nc(Cl)nc2nc[nH]c12 here?
Answer: 0%

Question: For O=[N+]([O-])c1ccccc1CC(c1c[nH]c2ccccc12)c1c[nH]c2ccccc12, which growth inhibition is on record?
Answer: 80% (active)

Question: For O=C(O)C1CCCCC1.[Ag], which growth inhibition is on record?
Answer: 99% (active)

Question: For CC(C)c1ccc(O)c(O)c(=O)c1, which growth inhibition is on record?
Answer: 26%

Question: Which growth inhibition does the source give for CC(C)(C)c1ccc(Sc2ncnc3ccccc23)cc1 here?
Answer: 81% (active)

Question: With CC(C)NC(=O)CN1C(=O)NC(C)(c2ccccc2)C1=O (stereo not drawn) as the compound, how does the growth inhibition read?
Answer: -3%

Question: For COc1cccc(N2CCN(CC(O)COc3cc4c(c5c3CCCC5)CCCC4)CC2)c1 (stereo not drawn), which growth inhibition is on record?
Answer: 94% (active)

Question: Which growth inhibition does the source give for CC(CCN)(CCN)[N+](=O)[O-] here?
Answer: -2%
